The campaign covered roughly 220,000 compounds. About 830 (0.38%) were called active.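 The calls were made as follows: active = compound inhibiting the enzyme by more than half at any dose during confirmatory dose-response retesting; inconclusive = strong single-dose inhibitors picked by rank but not retested; inactive = the rest.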 Not all results are given here. Measured potencies and affinities stand elsewhere.
Molecular target: Leucine aminopeptidase (Plasmodium falciparum (isolate 3D7)) (UniProt Q8IL11)
Sequence (Q8IL11 whole entry, looked up): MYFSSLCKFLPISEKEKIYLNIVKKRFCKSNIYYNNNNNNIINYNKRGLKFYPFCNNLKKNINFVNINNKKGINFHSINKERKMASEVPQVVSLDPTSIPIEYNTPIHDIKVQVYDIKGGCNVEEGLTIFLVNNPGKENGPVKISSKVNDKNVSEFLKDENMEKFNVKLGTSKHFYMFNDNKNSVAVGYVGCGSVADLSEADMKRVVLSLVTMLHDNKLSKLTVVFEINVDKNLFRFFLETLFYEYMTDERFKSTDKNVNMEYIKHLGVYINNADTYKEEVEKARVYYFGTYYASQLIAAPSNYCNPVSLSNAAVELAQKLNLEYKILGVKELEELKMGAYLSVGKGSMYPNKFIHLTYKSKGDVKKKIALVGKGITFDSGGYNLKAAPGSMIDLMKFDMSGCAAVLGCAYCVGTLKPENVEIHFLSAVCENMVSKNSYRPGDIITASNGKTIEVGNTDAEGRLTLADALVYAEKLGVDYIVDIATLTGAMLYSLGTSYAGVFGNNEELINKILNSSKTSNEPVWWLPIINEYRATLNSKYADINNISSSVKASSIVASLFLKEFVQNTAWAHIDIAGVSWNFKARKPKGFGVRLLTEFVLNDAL
Experiment: P. falciparum M17LAP inhibitors, primary screen, biochemical, fluorogenic H-Leu-NHMec substrate, 1536-well (AID 1619);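 also: plate controls were full reaction with DMSO carrier for no effect and no enzyme background for full effect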
Conditions: recombinant M17LAP, H-Leu-NHMec fluorogenic kinetic assay; at 30 µM; hits give high values

inhibition, inactive:
Cc1cccc(OCCSc2nncn2C)c1 -2.41%
O=C1c2ccccc2C(=O)N1CSc1nnc(Nc2ccccc2F)s1 4.65%
CN(C)c1oc(-c2ccccc2Cl)nc1S(=O)(=O)c1ccccc1 0.69%
Cc1cccc(C)c1NC(=S)N/N=C/c1ccccc1C(=O)O 7.19%
COc1cc(/C=C/C(=O)OCC(=O)Nc2ccccc2Cl)cc(OC)c1OC 7.2%
Cc1ccccc1C(=O)NC(CC(C)C)C(=O)OCC(=O)c1c(N)n(C)c(=O)n(C)c1=O (centres undefined) -1.49%
CC(C)(C)NC(=O)C(c1ccc(O)cc1)N(C(=O)CCC(=O)Nc1nccs1)c1ccc(F)cc1 (centres undefined) 13.2%
O=C(CCCOc1ccccc1)Nc1ccccc1C(F)(F)F -17.7%
O=C1CC(c2ccccc2)=NN1c1nc(-c2ccccc2)cs1 -0.33%
CCC1SC(CC)C(=O)N(CC(=O)NCc2ccc(F)cc2)C1=O (centres undefined) 7.04%
CC1SC(C)C(=O)N(CC(=O)Nc2ccc3c(c2)OCO3)C1=O (centres undefined) 35.2%
CCOc1ccc(NC(=O)CN2C(=O)CSC2=O)cc1 54.4%
COc1ccc(NC(=O)CN2C(=O)C(C)SC(C)C2=O)c(OC)c1 (centres undefined) 26.5%
CC1SCC(=O)N(CC(=O)Nc2ccc3c(c2)OCCO3)C1=O (centres undefined) 2.2%
O=C(CN1C(=O)CSCC1=O)NCc1ccc(F)cc1 18.6%
CCOC(=O)c1ccc(NC(=O)CN2C(=O)CSC(C)C2=O)cc1 (centres undefined) 37%
CCOc1ccc(NC(=O)CN2C(=O)C(C)SC(C)C2=O)cc1 (centres undefined) 5.98%
CCOC(=O)C1(CCSC)NC(c2ccco2)C2C(=O)N(C)C(=O)C21 (centres undefined) -0.76%
CC(=O)c1sc(N2CCOCC2)nc1-c1ccccc1 9.61%
OCCC1CN(Cc2nc(-c3ccccc3)cs2)CCN1C1CCCC1 (centres undefined) 7.26%
Cc1c(-c2ccccc2)oc2c(C(=O)OCC(=O)Nc3cccc(F)c3)cccc2c1=O 2.04%
CCOC(=O)c1ccc(NC(=O)c2cccc(C)c2[N+](=O)[O-])cc1 0.85%
CCCCN(CC)S(=O)(=O)c1ccc(C(=O)N(CCCN(C)C)c2nc3cc(C)cc(C)c3s2)cc1 -3.97%
CC(=O)Nc1cccc(C(=O)OCc2ccc([N+](=O)[O-])cc2)c1 1.17%
Cc1cccc(Nc2nnc(C)c(=O)n2N)c1 8.38%
O=c1[nH]c2ccc(S(=O)(=O)N3CCCCC3)cc2[nH]c1=O 38.3%
O=c1[nH]c2ccc(S(=O)(=O)N3CCN(c4ccccc4)CC3)cc2[nH]c1=O 40.2%
COCC(=O)NCc1ccc2c(c1)OCO2 -6.02%
COC(=O)NCc1ccc2c(c1)OCO2 2.83%
COc1ccc(OCCCC(=O)Nc2cccc(SC)c2)cc1 1.34%
Nc1c(C(=O)C2CC2)sc2nc(-c3ccccc3)cc(C(F)(F)F)c12 -0.94%
O=c1cc(O)c2sc3nc(-c4ccccc4)cc(C(F)(F)F)c3c2[nH]1 -7%
Cc1cc(C)cc(N(C(=O)c2sc(C)nc2C)C(C(=O)NC(C)(C)C)c2ccncc2)c1 (centres undefined) 0.85%
FCCCOc1ccc(/C=N/OCc2ccc(Cl)cc2Cl)cc1 11.5%
